Source: PubChem
Only some compounds are listed: those with a hit (about 10% of all), similar ones and a draw of the others.
MCF10A rerep = A quantitative high throughput screen for small molecules that induce DNA re-replication in MCF 10a normal breast cells; MCF 10A DNA re-replication, Hoechst nuclear intensity, 48 h; Potency, µM (top dose mostly 46.1 µM), inactives show at the top dose activity, positive = re-replication, actives largely listed as activators; actives 2.9% (n = 350,000); also: % of control where 0% means no effect; nearly all actives have a fitted effect of over 50% in size
VP16 counter = VP16 counterscreen qHTS for inhibitors of ROR gamma transcriptional activity; Potency, µM (series often up to 53.6 µM), inactives show top-dose activity, negative = inhibition, usual class: inhibitors; actives 3.5% (n = 310,000); Drosophila S2 Gal4-VP16 UAS-luciferase, luminescence, 20 h;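 also: Gal4-VP16 expression switched on by copper sulfate through the metallothionein promoter; % is scaled to controls: 0 for no effect and ±100 for the full control effect; nearly all actives have a fitted effect of over 50% in size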
ELG1 repair inh = qHTS screen for small molecules that inhibit ELG1-dependent DNA repair in human embryonic kidney (HEK293T) cells expressing luciferase-tagged ELG1; HEK293T ELG1-luciferase reporter, luminescence, 16 h; DNA damage induced by 5-fluorouridine; Potency, µM (highest dose often 46.1 µM), for inactives: top-dose activity change, negative = inhibition, actives largely listed as inhibitors; actives 2.3% (n = 330,000); AID 504467, 2011; also: % is scaled to controls: 0 for no effect and ±100 for the full control effect; nearly all actives have a fitted effect of over 55% in size
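Overnight (16 hr) co-exposure of 2,000 cells/well to 5-fluorouridine and compound at 37 °C preceded detection. Luciferase was quantified via ONE-Glo luminescence; loss of signal denotes inhibition.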
SW480 rerep = A quantitative high throughput screen for small molecules that induce DNA re-replication in SW480 colon adenocarcinoma cells; AID 624297, 2012; SW480 DNA re-replication, Hoechst DNA content imaging, 48 h; actives 1.8% (n = 340,000); Potency, µM (series often up to 46.1 µM), for inactives: at the highest dose re-replication activation, hits mostly activators; also: % of control where 0% means no effect; nearly all actives have a fitted effect of over 55% in size
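Compounds, transferred as 23 nL by pin tool, were incubated with cells for 48 hr; DNA content per nucleus was then quantified by Hoechst staining and fluorescence plate imaging.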
RORgamma inh = qHTS for inhibitors of ROR gamma transcriptional activity. AID 2551, 2010. Drosophila S2 Gal4-RORgamma UAS-luciferase reporter, 20 h. actives 5.4% (n = 310,000). Nuclear receptor ROR-gamma (Mus musculus), P51450. Potency, µM (highest dose often 53.6 µM), inactives show at the highest dose activity change, negative = inhibition, actives largely listed as inhibitors; also: % is scaled to controls: 0 for no effect and ±100 for the full control effect; nearly all actives have a fitted effect of over 60% in size
Target sequence (P51450 whole entry, looked up, the tested form may be a part): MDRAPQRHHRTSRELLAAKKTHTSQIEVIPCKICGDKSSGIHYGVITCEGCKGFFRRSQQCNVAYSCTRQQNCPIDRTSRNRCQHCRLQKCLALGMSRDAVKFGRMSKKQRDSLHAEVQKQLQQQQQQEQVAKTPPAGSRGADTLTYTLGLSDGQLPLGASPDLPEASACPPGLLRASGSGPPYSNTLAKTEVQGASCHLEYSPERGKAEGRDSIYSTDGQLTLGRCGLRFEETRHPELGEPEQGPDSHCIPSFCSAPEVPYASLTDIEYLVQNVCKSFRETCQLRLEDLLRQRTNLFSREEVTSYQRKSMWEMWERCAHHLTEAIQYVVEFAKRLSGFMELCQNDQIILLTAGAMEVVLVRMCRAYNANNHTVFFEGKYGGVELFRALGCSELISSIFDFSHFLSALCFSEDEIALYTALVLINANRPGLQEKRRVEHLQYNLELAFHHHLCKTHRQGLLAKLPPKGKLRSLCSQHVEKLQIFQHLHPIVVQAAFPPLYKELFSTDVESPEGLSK
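In this cell-based reporter format, copper sulfate (700 uM final) drives Gal4–ROR gamma fusion expression from a metallothionein promoter in Drosophila Schneider cells; compounds preincubated 1 hr, reporter read after 20 hr at ambient temperature.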
Numbers without * were called inactive; u = inconclusive; x = no result given; [ ] = another dose, or the depositor's remark. Calls follow the shape of the dose curve; as a rule, active = well fitted curve in the direction sought with a large enough effect; inconclusive = small, poorly fitted or top-dose-only effect, or another doubt; inactive = no such curve, though single readings can be large; an effect the other way counts as inactive or inconclusive. Potency is read from the fitted curve at half-maximal effect.

SMILES | MCF10A rerep | VP16 counter | ELG1 repair inh | SW480 rerep | RORgamma inh
N#CC1=C(N)Oc2cc(O)ccc2C1c1ccc(Br)s1 (stereo unspecified) | -0.9% | 3.8% | -2.9% | -2.8% | u
Cc1ccc(S(=O)(=O)NC(=O)NN2CC3CCCC3C2)cc1 (stereo unspecified) | -1.5% | 2.3% | 27.5% | 15.4% | -10.2%
Cc1cccc(OCCCCc2c(C)n[nH]c2C)c1C | u | u | -12.6% | -3.6% | 14.1µM*
COc1cccc(N2CC(O)Cn3c2nc2c3c(=O)n(CCCc3ccccc3)c(=O)n2C)c1 (stereo unspecified) | 0.7% | 9.0% | 23.1µM* | -8.1% | 27.6%
O=C(CCC(=O)N(CC(=O)NC1CCCC1)Cc1cccs1)Nc1nccs1 | 2.1% | 1.3% | -5.9% | 1.5% | -2.2%
CCCC(C)CO (stereo unspecified) | -9.3% | -10.4% | 0.4% | -1.8% | 18.9%
O=C(/C=C/c1ccc([N+](=O)[O-])s1)N1CCCCC1 | u | u | u | 5.8µM* | 11.2µM*
CC(=O)OCCc1[nH]c2ccccc2c1C | 13.6% | -8.4% | -8.3% | -5.4% | -3.8%
c1ccc(NC2=NCCN2CCCC2CCCCC2)cc1 | 8.7% | x | -0.8% | 0.259µM* | x
COc1ccc(/C=N/Nc2ccc(C(=O)O)cc2)cc1Br | 8.6% | 0.9% | u | u | 39.8µM*
Cn1c(=O)c2c(SCC(=O)NCC3CCCO3)nc(-c3ccccc3Cl)nc2n(C)c1=O (stereo unspecified) | 0.6% | -0.5% | -3.2% | 2.4% | -7.9%
O=c1c2ccccc2[nH]c(=S)n1CCC1=CCCCC1 | 4.2% | 1.41µM* | u | -5.9% | 1.58µM*
CC1=CC(C)(C)NC(=S)N1c1ccccc1C | -37.1% | 0.2%[10 µM] | 4.0% | 2.9% | 2.24µM*
CC[C@]12c3[nH]c4ccc(Cl)cc4c3CCN1C(=O)[C@@H](CC(=O)NCc1cccc(C(F)(F)F)c1)C[C@@H]2C(=O)N1CCN(C(=O)c2ccco2)CC1 | u | x | 13µM* | 0.3% | x
Oc1ccccc1N=Nc1nc(-c2ccccc2)c(-c2ccccc2)[nH]1 | u | 3.98µM* | -6.7% | u | 3.98µM*
O=C(/C=C/c1ccc(Cl)cc1)c1ccc([N+](=O)[O-])o1 | 8.2µM* | x | u | u | x
CCOc1ccc2[nH]c3c(NCCC(C)C)ncnc3c2c1 | 11.6µM* | 4.47µM* | u | u | u
CSCCC(NC(=O)COc1ccccc1)C(=O)OCc1ccc([N+](=O)[O-])cc1 (stereo unspecified) | 6.0% | x | -0.7% | 6.0% | x
CCN(CC(=O)Nc1c(F)cccc1F)C(=O)c1ccc(S(=O)(=O)N(CC)c2ccccc2)cc1 | 1.6% | x | x | 13.9% | x
CCOc1ccc(C(C)NC(=O)C2CCCC2)cc1 (stereo unspecified) | -3.2% | 1.2% | -26.9% | -9.0% | -3.0%
O=c1c(Cl)cc(Cl)nn1-c1ccccc1 | 5.8µM* | u | 23.1µM* | u | 14.1µM*
O=S1(=O)N=C(N/N=C/c2ccco2)c2ccccc21 | 3.6% | u | u | -3.7% | 7.94µM*
O=C(NCCNCCO)c1c(O)c2cccc3c2n(c1=O)CCC3 | 8.7% | -2.5% | 6.51µM* | -3.2% | -16.3%
CC(NC(=O)CCC(=O)c1ccc(F)cc1)C1CC2CCC1C2 (stereo unspecified) | 10.3µM* | -0.9% | -16.8% | u | 20.7%
COc1ccccc1N(C)S(=O)(=O)c1ccc(C(=O)N2CCC2)cc1 | 10.7% | x | 16.6% | 11.3% | x
SMILES | MCF10A rerep | VP16 counter | ELG1 repair inh | SW480 rerep | RORgamma inh
NC(=O)c1ccc(N2CCN(c3ccccc3O)CC2)c([N+](=O)[O-])c1 | 0.5% | -1.4% | 16.4µM* | -5.0% | u
COC(=O)c1ccc(NC(=S)NC2CC2)cc1 | 0.3% | 27.3% | -6.5% | -1.1% | u
Cc1[nH]n2c(=O)c3c(nc2c1-c1cccc2ccccc12)CCC3 | u | u | -6.2% | -24.0% | 12.6µM*
O=C1NC(=S)/C(=C\c2ccc(-c3ccccc3Cl)o2)S1 | 6.51µM* | u | -6.1% | -48.5% | u
CSc1cccc(NC(=O)Nc2ccccc2C(N)=O)c1 | 2.6% | 25.6% | -4.5% | -0.7% | 30.3%
COc1cc(OC)cc(C(=O)NNC(=O)C2CCCC2)c1 | 23.9% | 9.8% | 0.0% | -22.5% | 16.9%
COc1ccc(C(=O)NCCN2CCCC2)cc1[N+](=O)[O-] | 0.6% | 4.2% | 1.0% | -1.7% | -38.3%
O=C(CSc1ncccn1)N1CCC(Cc2ccccc2)CC1 | -3.0% | -0.4% | u | -10.7% | u
Cc1ccc(Nc2c(-c3ccco3)nc3ccccn23)cc1 | 1.1% | -5.6% | u | -4.2% | -0.8%
COc1cccc(NC(=O)C2CCC(CNS(=O)(=O)c3cccc4cccnc34)CC2)c1 (stereo unspecified) | 10.3% | -1.5% | -15.1% | -4.2% | 13.6%
COc1cc2c(cc1OC)[C@@H](NC(=O)CCc1ccccc1)[C@H](OCc1ccccc1)C2 | -7.0% | x | u | u | x
CCc1ccc(N2CC(C(=O)N/N=C/c3cccc([N+](=O)[O-])c3)CC2=O)cc1 (stereo unspecified) | -6.2% | -0.7% | 0.7% | -5.3% | -5.2%
O=c1c2c3c(sc2nc(NCCO)n1Cc1ccco1)CCCCC3 | u | -0.4% | u | -1.8% | u
CC1CCN(CCCNC(=O)c2coc3nc4ccccc4nc23)CC1 | 14.6µM* | 5.1% | u | 8.0% | u
N#Cc1c(NC(=O)c2ccc(Br)o2)n(-c2ccccc2)c2nc3ccccc3nc12 | u | -2.2% | u | u | -6.2%
CSCCC(NC(=O)c1ccco1)C(=O)NCCc1ccc(Cl)cc1 (stereo unspecified) | 4.0% | x | -0.1% | 0.2% | x
CCSc1nnc(NS(=O)(=O)c2ccc(OC)cc2)s1 | 0.731µM* | -3.3% | 13.5% | -58.2% | 3.7%
O=C(O)c1ccccc1-c1ccccc1C(=O)Nc1ccccc1 | 1.4% | -6.3% | 5.2% | -7.2% | -0.6%
O=C(CNC(=O)c1ccc(F)cc1)N/N=C/c1cccnc1 | 13.0% | 7.3% | u | -11.2% | -15.9%
N/C(=N\c1nc2ccccc2o1)NC(=O)c1ccc([N+](=O)[O-])cc1 | -0.4% | -3.6% | -9.3% | -1.2% | -24.1%
Cc1ccc2occ(/C=N/NC(=O)c3ccc(Cl)cc3)c(=O)c2c1 | 14.7% | -5.1% | u | -1.2% | -15.5%
